The supplement of paper PMC9135407
Several values for one entry are separate records, joined by “and”; a condition that tells them apart may be missing. Equal entries are not always repeated. Structures can show the parent of a compound that is named as a salt. About 620 (11%) of roughly 5,800 compounds showed activity. For the sample, actives were picked, then their nearest neighbours and some compounds at random. A number with no mark means an inactive call.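 Rule for the calls: active = score above a cut-off or among the top three wells of a plate; in these data no inactive exceeds 0.85.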

System: primary human hepatic stellate cells (donor 1)
Assay: scaled lipid accumulation score (0 = DMSO-like, 1 = nortriptyline-like); higher = stronger HSC inactivation (lipid re-accumulation), active = hit call of the paper
Details: 48 h
[1] = library stock concentration: 10 mM
[2] = library stock concentration: 80 uM
[3] = library stock concentration: 400 uM
[4] = library stock concentration: 2 mM
[5] = library stock concentration: 3.33 mM
[6] = library stock concentration: 1 mM

COc1c(C=O)c(O)cc2c1C(=O)c1ccccc1C2=O [Damnacanthal]
scaled lipid accumulation score (library stock concentration: 17.7 mM): ≤ -0.011

Nc1nc(=O)c2c([nH]1)NC[C@@H](CNc1ccc(C(=O)N[C@@H](CCC(=O)O)C(=O)O)cc1)N2C=O [Folinic acid calcium salt]
scaled lipid accumulation score: ≤ 0

CCC(=O)N1CCN(C(=O)c2ccccc2)CC1
scaled lipid accumulation score [1]: 0.027

O=C(c1ccc(/C=C/c2n[nH]c3ccccc23)cc1)N1CCNCC1
scaled lipid accumulation score [2]: ≤ -0.016 | scaled lipid accumulation score [3]: ≤ -0.016 | scaled lipid accumulation score [4]: ≤ -0.016 | scaled lipid accumulation score [5]: 0.101 | scaled lipid accumulation score [1]: 0.67

O=C(c1ccc(C=Cc2n[nH]c3ccccc23)cc1)N1CCNCC1
scaled lipid accumulation score [1]: 1.27 (active)

CCCCC(CC)CNC(=N)NC(=N)NCCCCCCNC(=N)NC(=N)NCC(CC)CCCC (stereo not drawn) [Alexidine dihydrochloride]
scaled lipid accumulation score: 0.586

CCCCC(C)(C)[C@H](O)/C=C/[C@@H]1[C@@H](C/C=C\CCCC(=O)O)[C@@H](O)C[C@H]1O [16,16-dimethyl Prostaglandin F2.alpha.]
scaled lipid accumulation score [6]: ≤ 0

O=[N+]([O-])c1cn2c(n1)OC[C@@H](OCc1ccc(OC(F)(F)F)cc1)C2
scaled lipid accumulation score [5]: ≤ 0 | scaled lipid accumulation score [1]: ≤ 0

O=[N+]([O-])c1ccc2c(c1)S(=O)(=O)C=C2 [Stattic] [listing 1 of 2 here]
scaled lipid accumulation score [1]: 0.347

O=[N+]([O-])c1ccc2c(c1)S(=O)(=O)C=C2 [Stattic] [listing 2 of 2 here]
scaled lipid accumulation score [5]: 1.25 (active)

NC(=O)c1ccc([N+](=O)[O-])cc1Cl [Aklomide]
scaled lipid accumulation score [1]: 0.07

CCCCCCCC/C=C\CCCCCCCC(=O)NCC [Oleoyl Ethyl Amide]
scaled lipid accumulation score [6]: ≤ 0

O=c1[nH]cnc2[nH]ncc12 [Allopurinol Sodium]
scaled lipid accumulation score [5]: ≤ 0 | scaled lipid accumulation score [1]: ≤ 0

CC(C)C(=O)Oc1ccc(CO)cc1[C@H](CCN(C(C)C)C(C)C)c1ccccc1.O=C(O)C=CC(=O)O [Fesoterodine Fumarate]
scaled lipid accumulation score [1]: 1.13 (active)

CC(C)C(=O)Oc1ccc(CO)cc1[C@H](CCN(C(C)C)C(C)C)c1ccccc1 [Fesoterodine Fumarate]
scaled lipid accumulation score [5]: 0.256

CC(C)N(CC[C@H](c1ccccc1)c1cc(CO)ccc1O)C(C)C
scaled lipid accumulation score [5]: 0.012 | scaled lipid accumulation score [1]: ≤ 0

O=C(Cc1ccccc1Nc1c(Cl)cccc1Cl)Oc1ccc(-c2cc(=S)ss2)cc1
scaled lipid accumulation score [6]: ≤ 0

O=C(Nc1nc2ccccc2n1CCN1CCOCC1)c1cccc([N+](=O)[O-])c1 [IRAK-1/4 Inhibitor I]
scaled lipid accumulation score [1]: 0.485

C[C@H]1[C@H]2CC[C@H]3[C@@H]4CC=C5C[C@@H](N(C)C)CC[C@]5(C)[C@H]4CC[C@]23CN1C [Conessine]
scaled lipid accumulation score: 0.137

Cc1cc(C(C)Nc2ccccc2)c2nc(N3CCOCC3)cc(=O)n2c1 (stereo not drawn)
scaled lipid accumulation score [2]: ≤ -0.009 | scaled lipid accumulation score [3]: ≤ -0.009 and ≤ -0.005 | scaled lipid accumulation score [4]: ≤ -0.009 and ≤ -0.005 | scaled lipid accumulation score [5]: ≤ 0 | scaled lipid accumulation score [1]: ≤ 0 and ≤ -0.009 and ≤ -0.005

c1ccc(CN2CCC3(CCCc4ccccc43)CC2)cc1 [L-687,384 hydrochloride]
scaled lipid accumulation score [1]: 0.374

Cl.Cl.O=C(NCCCN1CCC2(CC1)OCc1ccccc12)[C@H]1CCCN1Cc1ccccc1
scaled lipid accumulation score [1]: 0.974 (active)

c1ccc(CN2CCC3(CCc4ccccc43)CC2)cc1 [L-693,403 maleate]
scaled lipid accumulation score [1]: 0.504

CC1(C)S[C@@H]2[C@H](N3C(=O)[C@@H](c4ccccc4)NC3(C)C)C(=O)N2[C@H]1C(=O)O [Hetacillin potassium]
scaled lipid accumulation score (library stock concentration: 4.7 mM): 0.007 | scaled lipid accumulation score [1]: ≤ 0

CC(C)(C)CC(C)(C)c1ccc(O)c(Cc2ccc(Cl)cc2Cl)c1 [Clofoctol]
scaled lipid accumulation score [1]: ≤ -0.027

CC(=O)O[C@]1(C(C)=O)CC[C@H]2[C@@H]3C=C(C)C4=CC(=O)CC[C@]4(C)[C@H]3CC[C@@]21C [Megestrol Acetate]
scaled lipid accumulation score [5]: ≤ 0 | scaled lipid accumulation score [1]: ≤ 0

CC(=O)O[C@]1(C(C)=O)CCC2C3C=C(Cl)C4=CC(=O)CC[C@]4(C)C3CC[C@@]21C (stereo partly drawn) [Chlormadinone acetate]
scaled lipid accumulation score [1]: 0.968 (active)

CC(=O)O[C@]1(C(C)=O)CC[C@H]2[C@@H]3C=C(Cl)C4=CC(=O)CC[C@]4(C)[C@H]3CC[C@@]21C [Chlormadinone acetate]
scaled lipid accumulation score (library stock concentration: 4.5 mM): 0.064 | scaled lipid accumulation score (library stock concentration: 4.9 mM): 0.08

CC(=O)O[C@]1(C(C)=O)CC[C@H]2[C@@H]3C=C(C)C4=CC(=O)CC[C@]4(C)[C@H]3CC[C@@]21C
scaled lipid accumulation score [1]: ≤ 0

CC(=O)O[C@]1(C(C)=O)CC[C@H]2[C@@H]3C=C(C)C4=CC(=O)CC[C@]4(C)[C@H]3CC[C@@]21C [Megestrol acetate]
scaled lipid accumulation score: ≤ 0 | scaled lipid accumulation score (library stock concentration: 5.2 mM): ≤ 0 and 0.036 | scaled lipid accumulation score [1]: ≤ 0

CC(C)n1cnc2c(NCc3ccccc3O)nc(NCCCO)nc21 [Cdk Inhibitor, p35]
scaled lipid accumulation score [5]: ≤ 0

N[C@@H](Cc1cc(I)c(Oc2cc(I)c(O)c(I)c2)c(I)c1)C(=O)O [L-Thyroxine]
scaled lipid accumulation score [5]: ≤ 0 | scaled lipid accumulation score [1]: ≤ 0

N[C@@H](Cc1cc(I)c(Oc2cc(I)c(O)c(I)c2)c(I)c1)C(=O)O
scaled lipid accumulation score [1]: ≤ 0

N[C@@H](Cc1cc(I)c(Oc2cc(I)c(O)c(I)c2)c(I)c1)C(=O)O [Levothyroxine]
scaled lipid accumulation score (library stock concentration: 2.6 mM): ≤ 0

c1ccc(C(OC2CCN(CCCc3nn[nH]n3)CC2)c2ccccc2)cc1
scaled lipid accumulation score [6]: ≤ 0

O=C1c2ccc(O)c(O)c2C(=O)c2c(O)ccc(O)c21 [Quinalizarin]
scaled lipid accumulation score [1]: ≤ 0

CCCCCCCCCCCCCCCCCC(=O)NCCO [Stearoyl Ethanolamide]
scaled lipid accumulation score [6]: ≤ 0

CC(C)OC(=O)CCC/C=C\C[C@@H]1[C@@H](/C=C/[C@H](O)C2Cc3ccccc3C2)[C@@H](F)C[C@@H]1O [AL 8810 isopropyl ester]
scaled lipid accumulation score [6]: ≤ 0

CCCCCCOC(=O)[C@]1(O)C[C@@H]2O[C@@]1(C)n1c3ccccc3c3c4c(c5c6ccccc6n2c5c31)C(=O)NC4
scaled lipid accumulation score (library stock concentration: 900 uM): 0.034 | scaled lipid accumulation score [5]: ≤ 0

CN[C@@H]1C[C@H]2O[C@@](C)([C@@H]1OC)n1c3ccccc3c3c4c(c5c6ccccc6n2c5c31)C(=O)N[C@H]4O
scaled lipid accumulation score [5]: 1.21 (active)
